# Experimental data reported in the supplement of paper PMC4723716.
# ± gives the uncertainty stated by the source. In all, about 9,900 compounds were measured (“viability index relative to DMSO control”: median about 1, lowest 2% from about 0.85 on). This excerpt belongs to a sample that is enriched for the lowest values.
# Test system: Plasmodium falciparum NF54 stage V gametocytes
# Experiment: viability index relative to DMSO control (fraction); higher = less gametocyte killing
# Settings: 2.5 µM, incubation time: 72 h
# In short: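 Gametocytes (P. falciparum NF54, stage V) were treated with compound at 2.5 µM for 72 hr at 37°C in low oxygen, in serum-free medium at 0.75% gametocytemia and 1.25% hematocrit. Counts of 20–70 µm2 red particles, taken from one field per well after MitoTracker Red CMXRos with saponin, were divided by the plate mean of solvent-only wells. This ratio is the viability index.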
# [1] = library set: Broad Institute DOS
# [2] = library set: Broad Institute Blood Stage
SMILES,viability index [1],viability index [2]
CCCC(=O)N1CC[C@@]2(CC1)CN(Cc1ccc(Cl)cc1)[C@H](CO)c1[nH]c3cc(OC)ccc3c21,0.873 ± 0.16,–
COc1ccccc1NC(=O)N1C[C@@H](O)COC[C@H]2O[C@H](CC(=O)N3CCC(Cc4ccccc4)CC3)CC[C@@H]21,1 ± 0.15,–
CC(C)C#Cc1ccc([C@H]2[C@@H](CO)N3C(=O)CN(C(=O)c4ccc5c(c4)OCO5)C[C@@H]23)cc1,1.03 ± 0.021,–
Cc1ccc(S(=O)(=O)N(C)C[C@@H]2Oc3cc(C#CC4CCCC4)ccc3S(=O)(=O)N([C@@H](C)CO)C[C@H]2C)cc1,0.648 ± 0.17,–
COC(=O)C[C@@H]1CC[C@H]2[C@@H](COc3ccc(NS(=O)(=O)c4ccc(C)cc4)cc3C(=O)N2C)O1,1.07 ± 0.083,–
CN1[C@@H]2Cn3c(ccc(-c4ccncc4)c3=O)[C@H]1[C@@H](C(=O)N1CCC(Cc3ccccc3)CC1)[C@@H]2CO,1.11 ± 0.041,–
C[C@@H]1CN([C@@H](C)CO)C(=O)c2c(c3ccccc3n2C)-c2ccccc2CO[C@H]1CN(C)C(=O)[C@H]1CCCN1C,1.08 ± 0.011,–
COc1ccc2c3c([C@@H](CO)N(C[C@]33CCN(CC4CCCC4)CC3)C(=O)C3CCC3)n(C)c2c1,1.1 ± 0.042,–
COc1ccc(NC(=O)N(C)C[C@H]2Oc3c(NC(=O)Nc4ccccc4)cccc3C(=O)N([C@@H](C)CO)C[C@H]2C)cc1,–,0.724 ± 0.05
COCC#Cc1ccc([C@@H]2[C@@H](CO)N3C(=O)CN(C(=O)c4ccncc4)C[C@H]23)cc1,1.12 ± 0.087,–
C[C@@H]1CN([C@H](C)CO)C(=O)CCCn2cc(nn2)CO[C@H]1CN(C)C(=O)Nc1cccc2ccccc12,0.99 ± 0.023,–
OC[C@@H]1[C@@H](c2ccc(-c3cccnc3)cc2)[C@@H]2CN(Cc3ccccn3)CCCCN12,0.737 ± 0.12,–
C[C@H](CO)N1C[C@H](C)[C@@H](CN(C)Cc2ccccc2)Oc2c(NC(=O)Cc3cn(C)c4ccccc34)cccc2C1=O,0.744 ± 0.038,–
O=C(C[C@H]1CC[C@H]2[C@@H](COC[C@@H](O)CN2Cc2ccc(C(F)(F)F)cc2)O1)N1CCc2ccccc2C1,0.968 ± 0.024,–
C[C@H]1CN([C@@H](C)CO)C(=O)c2cc(/C=C/c3ccccc3)cnc2O[C@H]1CN(C)S(=O)(=O)c1ccccc1F,1.03 ± 0.12,–
C[C@H](CO)N1C[C@H](C)[C@H](CN(C)Cc2cccc(C(F)(F)F)c2)OCc2ccccc2-c2c(n(C)c3ccccc23)C1=O,0.972 ± 0.029,–
O=C(c1ccccc1)N1CC(=O)N2[C@H](CO)[C@H](c3ccc(-c4ccccc4)cc3)[C@@H]2C1,1.02 ± 0.066,–
COc1ccccc1-c1cccc(-c2nc(C(=O)N3CCN(C)CC3)cc3c2[C@H](CCO)N([S@@](=O)C(C)(C)C)C3)c1,1.03 ± 0.032,–
COc1ccc(S(=O)(=O)Nc2ccc3c(c2)C(=O)N([C@@H](C)CO)C[C@H](C)[C@H](CN(C)Cc2ccc(C(F)(F)F)cc2)OCCCC[C@@H](C)O3)cc1,1.05 ± 0.2,–
CC[C@H]1C/C=C/C[C@@H](C)Oc2ccccc2C(=O)N(C)[C@H](C)C(=O)N1.CC[C@H]1C/C=C\C[C@@H](C)Oc2ccccc2C(=O)N(C)[C@H](C)C(=O)N1,1.04 ± 0.086,–
CO[C@H]1CN(C)C(=O)c2cc(NC(=O)c3cnccn3)ccc2OC[C@H](C)NC[C@H]1C,1.09 ± 0.041,–
COc1ccccc1CN1CC[C@@H]2[C@H](CO)Nc3ccc(-c4cccc(C(=O)N(C)C)c4)cc3[C@@H]21,0.841 ± 0.072,–
CN1C(=O)c2cc(NC(=O)c3ccc4c(c3)OCO4)ccc2OC[C@H]2O[C@@H](CC(=O)O)CC[C@@H]21,1.11 ± 0.071,–

SMILES,viability index [1],viability index [2]
Cc1cccc(-c2ccc([C@H]3[C@H]4CN(S(=O)(=O)c5ccccc5F)CCCCN4[C@H]3CO)cc2)c1,0.973 ± 0.094,–
COc1cccc(S(=O)(=O)N2CCCCN3[C@H](C2)[C@H](c2ccc(C#CCC(C)C)cc2)[C@@H]3CO)c1,0.9833 ± 0.0041,–
O=C(Nc1cccc(F)c1)N1CCCCN2[C@H](C1)[C@@H](c1ccc(C#Cc3cccnc3)cc1)[C@@H]2CO,0.81 ± 0.05,–
CC(C)NC(=O)Nc1ccc2c(c1)C(=O)N(C)[C@H]1CC[C@H](CC(=O)NCc3ccc(F)cc3)O[C@H]1CO2,0.919 ± 0.034,–
COC(=O)C[C@H]1C[C@H]2c3cc(N)ccc3O[C@H]2[C@H](CO)O1,1.05 ± 0.0071,–
O=C(Cc1cccnc1)N1CC(=O)N2[C@H](C1)[C@@H](c1ccc(/C=C/c3ccccc3)cc1)[C@@H]2CO,1 ± 0.029,–
C[C@H](CO)N1C[C@H](C)[C@@H](CN(C)C(=O)C2CCCCC2)Oc2ncc(/C=C/c3ccccc3)cc2C1=O,–,0.735 ± 0.028
O=C(C1CCOCC1)N1CC(=O)N2[C@@H](CO)[C@H](c3ccc(C#CCc4ccccc4)cc3)[C@@H]2C1,1.084 ± 0.0042,–
OC[C@@H]1[C@@H](c2ccc(C#Cc3ccccc3F)cc2)[C@H]2CN(CC3CCOCC3)CCCCN12,0.852 ± 0.021,–
CCS(=O)(=O)N(C)C[C@@H]1N[C@H](CO)[C@@H]1c1ccc(-c2ccccc2F)cc1,1.05 ± 0.031,–
CCCN(C)C[C@@H]1OCCCC[C@H](C)Oc2ccc(NC(=O)CCCN(C)C)cc2C(=O)N([C@@H](C)CO)C[C@@H]1C,1.1 ± 0.14,–
COc1ccc2c3c([C@@H](CO)N(C[C@]33CCN(CC3)C(=O)Nc3cccc(F)c3)C(=O)CN3CCOCC3)n(C)c2c1,0.993 ± 0.12,–
CC(C)NC(=O)Nc1cccc2c1O[C@@H](CN(C)C(=O)Nc1ccccc1)[C@@H](C)CN([C@@H](C)CO)C2=O,1.04 ± 0.011,–
C[C@H](CO)N1C[C@H](C)[C@@H](CN(C)C(=O)Nc2ccc3c(c2)OCO3)Oc2c(NC(=O)c3nc4ccccc4s3)cccc2C1=O,1.01 ± 0.041,–
Cc1ccc(S(=O)(=O)N(C)C[C@@H]2Oc3cc(C#CC4CCCC4)ccc3S(=O)(=O)N([C@@H](C)CO)C[C@@H]2C)cc1,0.837 ± 0.055,–
C/C=C/c1ccc([C@H]2[C@@H](CO)N(S(C)(=O)=O)[C@@H]2CN(C(C)=O)C(C)C)cc1,0.957 ± 0.06,–
COCC(=O)N1C[C@@H](C)[C@H](OC)CN(C)C(=O)c2ccc(NC(=O)Nc3cccc(F)c3)cc2OC[C@@H]1C,1.032 ± 0.0043,–
Cc1ccc(S(=O)(=O)N(C)C[C@@H]2Oc3cc(C#CC4CCCC4)ccc3S(=O)(=O)N([C@H](C)CO)C[C@@H]2C)cc1,0.943 ± 0.17,–
COc1ccc(CN2C[C@H](O)COC[C@@H]3O[C@H](CC(=O)N(C)C)CC[C@H]32)cc1,1.08 ± 0.1,–
C/C=C/c1ccc([C@H]2[C@@H](CO)N(CC3CCCC3)[C@H]2CNS(C)(=O)=O)cc1,1.03 ± 0.099,–
O=C(c1cnccn1)N1C[C@@H]2N[C@H](C1)[C@@H]2c1ccc(/C=C/c2ccccc2)cc1,1.05 ± 0.026,–
O=C(c1cccc(F)c1)N1CC(=O)N2[C@H](C1)[C@@H](c1ccc(-c3cccnc3)cc1)[C@@H]2CO,–,0.817 ± 0.042
CN1C(=O)c2cc(NC(=O)c3ccc(F)c(F)c3)ccc2OC[C@@H]2O[C@H](CC(=O)N3CCCCC3)CC[C@H]21,0.986 ± 0.14,–

SMILES,viability index [1],viability index [2]
C[C@@H]1CN([C@@H](C)CO)C(=O)c2ccccc2-c2ccccc2CO[C@@H]1CN(C)C(=O)[C@@H]1CCCN1C,0.936 ± 0.093,–
COc1cccc(-c2ccc3c(c2)[C@@H]2[C@@H](CCN2S(=O)(=O)c2cn(C)cn2)[C@@H](CO)N3)c1,0.97 ± 0.14,–
O=C(Nc1ccccc1F)N1CCCCN2[C@H](CO)[C@H](c3ccc(/C=C/c4ccccc4)cc3)[C@@H]2C1,1.01 ± 0.021,–
O=C1CCC(=O)N[C@@H](c2ccccc2)C/C=C\CCN1,1.01 ± 0.087,–
C[C@H]1CN([C@@H](C)CO)C(=O)c2c(c3ccccc3n2C)-c2ccccc2CO[C@@H]1CN(C)C(=O)NC1CCCCC1,1.04 ± 0.11,–
COc1cccc(S(=O)(=O)N[C@@H]2CC[C@H](CC(=O)NC3Cc4ccccc4C3)O[C@H]2CO)c1,0.907 ± 0.18,–
O=S(=O)(c1ccccc1)N1CCCCN2[C@H](C1)[C@@H](c1ccc(C#CC3CCCC3)cc1)[C@@H]2CO,0.907 ± 0.07,–
COc1cccc(S(=O)(=O)N[C@H]2CC[C@@H](CC(=O)NC3Cc4ccccc4C3)O[C@@H]2CO)c1,0.999 ± 0.044,–
COc1ccc2c3c([nH]c2c1)[C@@H](CO)N(C[C@]31CCN(CC1)C(=O)Nc1ccccc1)S(C)(=O)=O,0.99 ± 0.15,–
COc1ccc2c3c([nH]c2c1)[C@@H](CO)N(C[C@]31CCN(CC1)S(C)(=O)=O)C(=O)NC1CCCC1,1.01 ± 0.02,–
COc1ccc2c3c([nH]c2c1)[C@H](CO)N(C[C@]31CN(CC2CC2)C1)C(=O)CN(C)C,1.07 ± 0.032,–
COc1ccc2c3c([C@@H](CO)N(C[C@]33CCN(CC3)C(=O)Nc3cccc(F)c3)C(=O)C3CCCC3)n(C)c2c1,–,0.822 ± 0.039
O=C(NC[C@@H]1[C@H](c2ccccc2)[C@@H](CO)N1C(=O)C1CCC1)NC1CCCC1,0.976 ± 0.12,–
Cc1ccc(S(=O)(=O)N(C)C[C@H]2Oc3cc(C#CC4CCCC4)ccc3S(=O)(=O)N([C@H](C)CO)C[C@@H]2C)cc1,0.676 ± 0.26,–
C[C@H]1CN([C@@H](C)CO)C(=O)c2ccccc2-c2ccccc2CO[C@H]1CN(C)C(=O)Nc1ccc(-c2ccccc2)cc1,0.724 ± 0.14,–
COc1ccc(S(=O)(=O)Nc2ccc3c(c2)CC(=O)N([C@H](C)CO)C[C@H](C)[C@H](CN(C)Cc2ccc(C(=O)Nc4ccccc4N)cc2)O3)cc1,0.766 ± 0.044,–
OC[C@@H]1[C@H](c2ccc(-c3ccc(F)cc3)cc2)[C@H](CNC2CCCC2)N1CCC(F)(F)F,0.837 ± 0.1,–
C[C@@H]1CN([C@@H](C)CO)C(=O)c2cc(NC(=O)C3CC3)ccc2O[C@H]1CN(C)S(=O)(=O)c1ccccc1,0.9821 ± 0.0066,–
C[C@@H]1CN([C@H](C)CO)C(=O)c2cccc(NC(=O)NC3CCCCC3)c2O[C@@H]1CN(C)Cc1ccc(C(F)(F)F)cc1,0.977 ± 0.071,–
CC(C)(C)S(=O)N1Cc2cc(C(=O)NCc3ccc4c(c3)OCO4)nc(-c3cccc(-c4cc5ccccc5o4)c3)c2[C@H]1CCO (some centres undefined),0.656 ± 0.04,–
O=C(C[C@H]1CC[C@@H]2NC[C@H](O)COC[C@H]2O1)Nc1ccc(-c2ccccc2)cc1,1.0439 ± 3.9e-05,–
